Data taken from PubChem BioAssay (NCATS).
Values without a mark were called inactive. Results filed as inconclusive are left out. Calls of active or inactive are those of the source. Unless noted, calls follow the shape of the dose curve; as a rule, active = well fitted curve in either direction with a large enough effect (not every such curve was filed as active); inconclusive = small, poorly fitted or top-dose-only effect, or another doubt; inactive = flat fitted curve, though single readings scatter.

Assays:
[1] = molecular target: Lysosomal acid glucosylceramidase (Homo sapiens) (UniProt P04062); assay: Glucocerebrosidase-p2 (AID 348; in the data active = potency below about 10 µM; also: potency is read from the fitted curve at half-maximal effect); details: purified GBA, blue fluorogenic substrate, 40 min
Procedure, shortened: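 Normal human glucocerebrosidase (0.2 nM) with blue fluorogenic substrate (80 uM final) in citrate/phosphate pH 5.9 with 10mM sodium taurocholate, 0.01% tween-20; 40 min RT, NaOH/glycine stop; fluorescence Ex 365/Em 440; AC50 from a titration from 0.6 nM upwards.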

[2] = AP1 Signaling Pathway (AID 357); details: ME-180 AP-1-bla reporter, EGF-induced, beta-lactamase ratio, 5 h; at 7.69 µM (top of the series) unless noted;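 also: ME-180 reporter cells stimulated with EGF at its EC50 level; % is scaled to controls: 0 for no effect and ±100 for the full control effect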
Procedure, shortened: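 First, ME-180 AP-1-bla cells were cultured overnight at 37 °C in low-serum Opti-MEM. Next, titrated compounds with EC50 EGF were incubated 5 hours. Finally, CCF4 was added for 2.5 hours and the 460/530 nm ratio recorded.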

[3] = molecular target: Cytochrome P450 1A2 (Homo sapiens) (UniProt P05177); assay: p450-cyp1a2 (AID 410; calls by dose curve; also: potency is read from the fitted curve at half-maximal effect;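 as to activity change, negative = inhibition: -100% = full effect of reference inhibitor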); details: recombinant CYP1A2, luciferin-ME demethylation, luminescence; series mostly up to 11.4 µM
Procedure, shortened: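 Luminescent demethylation readout: Luciferin-ME (100uM, equal to Km) turned over by 20nM CYP1A2 for 60 min at room temperature after NADPH regeneration addition, following 10 min compound preincubation. Normalization used 57 uM furafylline as full inhibition.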

[4] = NFAT Signaling Pathway (AID 444); details: Jurkat NFAT-bla M1, carbachol, beta-lactamase ratio, 5 h; at 7.69 µM (top of the series) unless noted;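 also: carbachol stimulus at about its EC50 of 1 µM final; % is scaled to controls: 0 for no effect and ±100 for the full control effect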
Procedure, shortened: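 Jurkat cells carrying an NFAT-driven β-lactamase reporter and co-transfected muscarinic M1 receptor were treated with compound plus carbachol (1 uM final, an EC50 level) for 5 h at 37 °C. CCF4 loading followed for 1 h at RT; 460/530 nm ratio gave %activity.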

[5] = Stat Signaling Pathway (AID 446); details: ME-180 (cervical carcinoma) SIE beta-lactamase reporter, IL-6 stimulated, 5 h; at 7.69 µM (top of the series) unless noted;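 also: ME-180 cervical cancer cells given 40 pM IL-6 alongside compound; SIE-controlled beta-lactamase reporter measured as 460/530 nm FRET emission ratio; % is scaled to controls: 0 for no effect and ±100 for the full control effect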
Procedure, shortened: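 Emission at 460 and 530 nm (excitation 405 nm) reports SIE-controlled beta-lactamase in ME-180 cells. Cells received compound with 40 pM IL-6 for 5 hrs at 37 C; data scaled between 300 pM IL-6 and 125 nM JAK-inhibitor controls.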

[6] = molecular target: Glucocorticoid receptor (Homo sapiens) (UniProt P04150); assay: GR-GFP Redistribution (AID 450;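 active = compounds whose dose series gives a full or clear partial fitted curve of increased nuclear translocation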; also: potency is read from the fitted curve at half-maximal effect); details: U2OS GR-GFP nuclear translocation, laser cytometry, 2 h
[7] = molecular target: Glucocorticoid receptor (Homo sapiens) (UniProt P04150); assay: GR-EFC Redistribution (AID 451; calls by dose curve; also: potency is read from the fitted curve at half-maximal effect); details: CHO-K1 GR-EFC translocation, beta-gal luminescence, 2 h
Procedure, shortened: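 CHO-K1 cells stably expressing nuclear-localized β-gal enzyme acceptor and GR fused C-terminally to the enzyme donor fragment; ligand-driven nuclear translocation restores β-gal by complementation. Compounds titrated up to 46 uM final, 2 h at 37 °C; luminescence read.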

[8] = molecular target: Mitogen-activated protein kinase 10 (Mus musculus) (UniProt Q61831); assay: JNK3 AlphaScreen Assay (AID 530); details: JNK3 lysate, c-Jun phosphorylation; series mostly up to 11.4 µM;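 also: kinase came from lysate of stimulated human HepG2 cells; signal reports phosphorylation of biotinylated GST-cJun 1-79 at Ser73 with 10 µM ATP; % is scaled to controls: 0 for no effect and ±100 for the full control effect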
Procedure, shortened: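 Phosphorylation of biotinylated GST-cJun(1-79) at Ser73 is measured by AlphaScreen proximity luminescence. Enzyme is JNK3 in HepG2 lysates activated with interleukin-1beta and tumor necrosis factor alpha; ATP is 10 uM final.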

[9] = molecular target: 3',5'-cyclic-AMP phosphodiesterase 4B (Homo sapiens) (UniProt Q07343); assay: qHTS Assay for Inhibitors of PDE-IV (AID 607; active = well fitted activation curve with a large enough effect in the main read-out, with a control signal flat, not every such curve was filed as active; also: % of control where 0% means no effect); details: HEK293 ACTOne CNG channel cells, membrane potential fluorescence; series mostly up to 22.9 µM
Procedure, shortened: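 The readout is membrane depolarisation from a cAMP-sensing CNG channel, detected with a potential dye at ex 535/em 590. Cells were HEK293-derived (endogenous PDE-IV) at 1000 cells/well, titrated up to 22.9 uM final.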

Chain of Lysosomal acid glucosylceramidase (Homo sapiens) (P04062 whole entry, looked up): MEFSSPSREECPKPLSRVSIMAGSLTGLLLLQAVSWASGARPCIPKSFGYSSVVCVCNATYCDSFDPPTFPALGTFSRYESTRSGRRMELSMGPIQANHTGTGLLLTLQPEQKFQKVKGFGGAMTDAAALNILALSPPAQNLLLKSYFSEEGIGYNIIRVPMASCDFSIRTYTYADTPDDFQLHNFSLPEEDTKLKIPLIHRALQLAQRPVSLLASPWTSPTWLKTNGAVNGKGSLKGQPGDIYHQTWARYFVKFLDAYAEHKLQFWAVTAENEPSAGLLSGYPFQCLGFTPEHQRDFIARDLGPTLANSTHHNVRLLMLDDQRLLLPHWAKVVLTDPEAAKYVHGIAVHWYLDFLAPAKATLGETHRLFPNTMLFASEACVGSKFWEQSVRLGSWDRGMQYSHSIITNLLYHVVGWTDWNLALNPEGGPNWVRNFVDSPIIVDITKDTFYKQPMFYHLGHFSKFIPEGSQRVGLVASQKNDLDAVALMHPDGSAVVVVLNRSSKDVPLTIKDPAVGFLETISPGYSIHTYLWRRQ
Chain of Glucocorticoid receptor (Homo sapiens) (P04150 whole entry, looked up, the tested form may be a part): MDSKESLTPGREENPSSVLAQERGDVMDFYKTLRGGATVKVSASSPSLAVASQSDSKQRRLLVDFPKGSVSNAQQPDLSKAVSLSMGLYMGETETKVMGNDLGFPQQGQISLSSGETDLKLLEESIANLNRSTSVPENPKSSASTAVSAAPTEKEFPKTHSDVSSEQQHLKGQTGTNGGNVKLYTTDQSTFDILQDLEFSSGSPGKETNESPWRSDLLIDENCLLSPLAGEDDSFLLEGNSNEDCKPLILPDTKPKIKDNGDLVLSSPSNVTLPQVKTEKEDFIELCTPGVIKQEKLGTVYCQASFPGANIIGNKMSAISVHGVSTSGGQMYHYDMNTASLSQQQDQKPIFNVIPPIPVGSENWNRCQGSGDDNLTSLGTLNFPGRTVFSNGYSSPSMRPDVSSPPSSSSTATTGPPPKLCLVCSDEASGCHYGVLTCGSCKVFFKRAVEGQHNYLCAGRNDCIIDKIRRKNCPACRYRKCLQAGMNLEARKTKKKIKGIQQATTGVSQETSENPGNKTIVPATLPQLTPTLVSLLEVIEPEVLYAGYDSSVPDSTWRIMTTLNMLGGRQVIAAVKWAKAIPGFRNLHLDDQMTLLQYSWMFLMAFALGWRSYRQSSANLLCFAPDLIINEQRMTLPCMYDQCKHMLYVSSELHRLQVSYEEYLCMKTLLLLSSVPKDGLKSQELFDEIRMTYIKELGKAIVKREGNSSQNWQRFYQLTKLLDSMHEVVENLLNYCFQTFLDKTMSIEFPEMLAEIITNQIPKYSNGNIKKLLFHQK
Chain of 3',5'-cyclic-AMP phosphodiesterase 4B (Homo sapiens) (Q07343 whole entry, looked up): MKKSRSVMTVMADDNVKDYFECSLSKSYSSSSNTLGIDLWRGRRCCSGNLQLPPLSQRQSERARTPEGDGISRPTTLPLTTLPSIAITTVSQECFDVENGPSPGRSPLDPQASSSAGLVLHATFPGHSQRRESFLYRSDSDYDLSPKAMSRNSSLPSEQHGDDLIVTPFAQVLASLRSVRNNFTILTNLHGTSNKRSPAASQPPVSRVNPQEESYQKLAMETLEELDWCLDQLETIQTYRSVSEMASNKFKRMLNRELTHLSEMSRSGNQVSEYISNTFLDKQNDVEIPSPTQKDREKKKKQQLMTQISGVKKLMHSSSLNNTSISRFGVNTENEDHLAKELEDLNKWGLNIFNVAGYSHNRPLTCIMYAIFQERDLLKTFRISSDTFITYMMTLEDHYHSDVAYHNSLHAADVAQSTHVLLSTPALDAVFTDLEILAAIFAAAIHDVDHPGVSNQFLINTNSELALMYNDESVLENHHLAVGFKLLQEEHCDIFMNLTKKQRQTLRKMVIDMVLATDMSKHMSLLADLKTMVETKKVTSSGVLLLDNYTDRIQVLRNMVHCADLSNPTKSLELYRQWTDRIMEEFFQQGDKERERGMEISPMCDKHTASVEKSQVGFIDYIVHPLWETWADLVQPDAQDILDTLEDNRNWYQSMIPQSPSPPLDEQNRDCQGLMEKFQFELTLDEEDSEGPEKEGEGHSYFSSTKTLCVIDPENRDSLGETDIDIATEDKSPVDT
Chain of Cytochrome P450 1A2 (Homo sapiens) (P05177 whole entry, looked up): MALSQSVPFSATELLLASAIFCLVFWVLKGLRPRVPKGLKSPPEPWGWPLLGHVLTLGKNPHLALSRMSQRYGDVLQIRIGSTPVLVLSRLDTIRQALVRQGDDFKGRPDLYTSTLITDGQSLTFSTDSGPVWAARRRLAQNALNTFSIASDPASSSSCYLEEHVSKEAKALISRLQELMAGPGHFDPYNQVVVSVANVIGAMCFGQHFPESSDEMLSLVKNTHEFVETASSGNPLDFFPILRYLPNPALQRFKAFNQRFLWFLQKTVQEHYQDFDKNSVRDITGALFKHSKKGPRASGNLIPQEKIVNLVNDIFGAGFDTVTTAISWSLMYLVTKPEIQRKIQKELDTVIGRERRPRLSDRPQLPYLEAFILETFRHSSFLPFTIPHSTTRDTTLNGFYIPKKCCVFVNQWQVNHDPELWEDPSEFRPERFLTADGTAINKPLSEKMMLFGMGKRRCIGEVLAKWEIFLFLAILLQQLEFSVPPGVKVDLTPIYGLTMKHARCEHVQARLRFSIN

| Compound | Potency [1] | activity change, negative = inhibition [2] | Potency [3] | activity change, negative = inhibition [4] | activity, negative = inhibition [5] | Potency [6] | Potency [7] | Potency [8] | Potency [9] | activity change, negative = inhibition [3] |
| --- | --- | --- | --- | --- | --- | --- | --- | --- | --- | --- |
| CCOC(=O)Nc1nc(-c2ccccc2)c(C)s1 | > 11.4 µM | -8.11% | 0.2 µM (active) | -9.95% | 1.24% | > 46 µM | > 9.22 µM | inactive | inactive |  |
| OCCCN=C1CCCCC1 | > 11.4 µM | 14.4% | inactive | 7.24% | -19.6% | > 46 µM | > 9.22 µM | inactive | inactive |  |
| O=S(=O)(C[C@H](O)C(Cl)(Cl)Cl)NNc1ccccc1 | > 11.4 µM | -0.0496% |  | 2.68% | 5.12% | > 46 µM | > 9.22 µM | inactive | inactive | 0.8% [at 2.29 µM] |
| C[C@@H]1C[C@H](C)CN(S(=O)(=O)c2cc(Cl)c(Oc3ccc([N+](=O)[O-])cc3Cl)c(Cl)c2)C1 | > 11.4 µM | 16.4% | inactive | -22.6% | 20.1% | > 46 µM | > 9.22 µM | inactive | inactive |  |
| Nc1ncnc2c1ncn2CCCCC(=O)O | > 11.4 µM | 10.7% | inactive | 13.9% | -0.241% | > 46 µM | > 9.22 µM | inactive | inactive |  |
| O=C(O)/C=C(/C(=O)O)[C@]12CCN3CC4=CCO[C@@H]5CC(=O)N[C@@H]1[C@H]5[C@H]4C[C@H]32 | > 11.4 µM | 9.14% |  | -1.3% | -7.59% | > 46 µM | > 9.22 µM | inactive | inactive | -15% [at 2.29 µM] |
| CN1CCCN(C)C1c1cc([N+](=O)[O-])ccc1O | > 11.4 µM | 7.56% | inactive | -23.2% | -0.988% | > 46 µM | > 9.22 µM | inactive | inactive |  |
| O=C(O)CNC(=O)c1ccccc1O | > 11.4 µM | 6.2% | 5.01 µM (active) | 10.4% | 6.14% | > 46 µM | > 9.22 µM | inactive | inactive |  |
| O=C(O)[C@H]1[C@H](C(=O)O)[C@H](C(=O)O)C[C@@H]1C(=O)O | > 11.4 µM | -1.4% | inactive | 2.63% | 4.24% | > 46 µM | > 9.22 µM | inactive | inactive |  |
| Nc1nc(N)[n+]([O-])c(N)c1NCO | > 11.4 µM | 7.34% | inactive | 9.37% | 7% | > 46 µM | > 9.22 µM | inactive | inactive |  |
| O=NN(Cc1ccc(Cl)cc1)[C@@H](C(=O)O)c1ccccc1 | > 11.4 µM | 15.1% | 5.01 µM (active) | -4.59% | 0.591% | > 46 µM | > 9.22 µM | inactive | inactive |  |
| Nc1c(OCC(=O)O)ccc2cc(S(=O)(=O)O)ccc12 | > 11.4 µM | 3.51% | inactive | -3.75% | -10.7% | > 46 µM | > 9.22 µM | inactive | inactive |  |
| O=CN[C@@H](Cc1cnc[nH]1)C(=O)O | > 11.4 µM | 4.13% | inactive | 2.87% | 0.427% | > 46 µM | > 9.22 µM | inactive | inactive |  |
| CC(C)(C[C@@]1(C)NC(=O)NC1=O)OCc1ccccc1 | > 11.4 µM | -2.92% |  | -0.038% | 0.608% | > 46 µM | > 9.22 µM | inactive | inactive | -12.1% [at 2.29 µM] |
| CC(C)(CN)CN | > 11.4 µM | 0.738% | inactive | 2.82% | 0.176% | > 46 µM | > 9.22 µM | inactive | inactive |  |
| Clc1ccc(C=Nc2ccc3c(c2)Cc2ccccc2-3)c(Cl)c1 | > 11.4 µM | 3.71% | 0.794 µM (active) | 23.1% | 12.8% | > 46 µM | > 9.22 µM | inactive | inactive |  |
| O=C(O)c1ccccc1NCn1c(=S)sc2ccccc21 | > 11.4 µM | 5.4% | 0.501 µM (active) | 7.61% | -1.41% | > 46 µM | > 9.22 µM | inactive | inactive |  |
| NS(=O)(=O)c1ccc(N=Nc2ccc[nH]c2=O)cc1 | 3.95 µM (active) | -1.61% | 0.501 µM (active) | -25.2% | -6.14% | > 46 µM | > 9.22 µM | inactive | inactive |  |
| CCn1c(CCCc2nc3c([nH]2)c(=O)n(C)c(=O)n3C)nc2c1c(=O)n(C)c(=O)n2C | > 11.4 µM | -3.01% |  | 6.75% | 1.77% | > 46 µM | > 9.22 µM | inactive | inactive | -16.7% [at 2.29 µM] |
| O=C(N/N=C\c1cccc(O)c1)c1ccncc1 | > 11.4 µM | -2.52% | inactive | -7.01% | 4.22% | > 46 µM | > 9.22 µM | inactive | inactive |  |
| Oc1c(Cl)cc(CN(Cc2cc(Cl)c(O)c(Cl)c2)C2CCCCC2)cc1Cl | > 11.4 µM | 4.05% |  | 1.82% | -25.8% | > 46 µM | > 9.22 µM | inactive | inactive | 11.3% [at 2.29 µM] |
| CN(C)CCn1c(CO)nc2c1c(=O)n(C)c(=O)n2C | > 11.4 µM | 1.13% | inactive | 1.85% | 6.5% | > 46 µM | > 9.22 µM | inactive | inactive |  |
| O=C(O)c1c[nH]c2cc(OCc3ccccc3)ccc2c1=O | > 11.4 µM | -8.18% | inactive | 5.14% | -8.65% | > 46 µM | > 9.22 µM | inactive | inactive |  |
| CN(C)S(=O)(=O)Nc1ccccn1 | > 11.4 µM | 2.01% | inactive | 17.9% | 8.85% | > 46 µM | > 9.22 µM | inactive | inactive |  |
| CC1CCC(O)([C@](C)(C(=O)O)c2ccccc2)CC1 (some centres not stated) | > 11.4 µM | -5.12% | inactive | -26.7% | -1.34% | > 46 µM | > 9.22 µM | inactive | inactive |  |
| COc1ccc(/C=N\NC(=O)O)cc1 | > 11.4 µM | 7.79% | 0.501 µM (active) | 19.9% | 7.25% | > 46 µM | > 9.22 µM | inactive | inactive |  |
| O=C1C=C(Nc2nc(C(=O)O)cc(=O)[nH]2)c2ccccc2C1=O | > 11.4 µM | -3.21% |  | 7.2% | 1.38% | > 46 µM | > 9.22 µM | inactive | inactive | -15.8% [at 2.29 µM] |
| Clc1ccccc1C(Nc1cnccn1)Nc1cnccn1 | > 11.4 µM | 8.81% |  | 6.25% | -2.8% | > 46 µM | > 9.22 µM | inactive | inactive | -18% [at 2.29 µM] |
